Experiment [1] deals with rat Thyrotropin Releasing Hormone Receptor (TRH), Trhr (gene 25570) (UniProt Q01717). Kind of experiment: NVS_GPCR_rTRH: NovaScreen (NVS) G Protein-Coupled Receptor Assay for rat Thyrotropin Releasing Hormone Receptor (TRH) (AID 2283329).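 Also: hit means lower bound tracer signal versus DMSO baseline.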 The procedure, abridged: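 Rat forebrain membrane prep, radioligand displacement, filter scintillation readout at 4 h. Single conc 25 uM, duplicate; actives retested as concentration series. DMSO = negative control/baseline.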
Sequence of rat Thyrotropin Releasing Hormone Receptor (TRH), Trhr (gene 25570) (Q01717 whole entry, looked up): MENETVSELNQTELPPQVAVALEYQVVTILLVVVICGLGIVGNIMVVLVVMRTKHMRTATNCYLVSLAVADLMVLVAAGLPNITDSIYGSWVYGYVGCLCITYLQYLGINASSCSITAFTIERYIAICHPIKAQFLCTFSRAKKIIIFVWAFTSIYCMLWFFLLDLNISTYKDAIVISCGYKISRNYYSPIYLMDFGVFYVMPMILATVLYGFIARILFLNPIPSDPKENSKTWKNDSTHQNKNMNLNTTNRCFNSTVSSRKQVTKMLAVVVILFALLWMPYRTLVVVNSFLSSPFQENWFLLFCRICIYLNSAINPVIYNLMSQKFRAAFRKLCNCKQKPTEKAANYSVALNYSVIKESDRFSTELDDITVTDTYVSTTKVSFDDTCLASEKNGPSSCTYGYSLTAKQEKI

Experiment [2] has as its target Estrogen receptor (Homo sapiens) (UniProt P03372). Kind of experiment: OT_ER_ERaERa_1440: Odyssey Thera (OT) 24-hour HEK293T Protein-Complementation Assay for Estrogen Receptor-alpha/-alpha Homodimer (AID 2283349).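 Also: hits raise fluorescence above DMSO for agonists and antagonists alike.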 A digest of the protocol:
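Stably transfected HEK293T; ERα LBD homodimer PCA. 24 h dosing, fluorescence intensity read, gain-of-signal vs DMSO.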

For experiment [3] the target is unchanged. Kind of experiment: OT_ER_ERaERa_0480: Odyssey Thera (OT) 8-hour HEK293T Protein-Complementation Assay for Estrogen Receptor-alpha/-alpha Homodimer (AID 2283351).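 Also: rise in fluorescence from reassembled reporter fragments on ERα LBD homodimer in nucleus or whole cell.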 The procedure, abridged:
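Read-out: fluorescence intensity rise relative to DMSO, nuclear for agonists, nuclear plus cytoplasmic for antagonists. Construct is the ERα LBD (aa 310-547) homodimer fragment-complementation pair, stably expressed in HEK293T; exposure 8 h.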

Experiment [4] deals with Estrogen receptor (Homo sapiens) + Estrogen receptor beta (Homo sapiens) (UniProt P03372+Q92731). Kind of experiment: OT_ER_ERaERb_0480: Odyssey Thera (OT) 8-hour HEK293T Protein-Complementation Assay for Estrogen Receptor-alpha/-beta Heterodimer (AID 2283352). The procedure, abridged: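 HEK293T cells expressing ER-alpha/ER-beta LBD fusions to complementary reporter fragments were dosed with compound for 8 hours. Heterodimer formation was read as increased nuclear (agonist) or nuclear plus cytoplasmic (antagonist) mean fluorescence intensity versus DMSO vehicle.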
Sequence of Estrogen receptor (Homo sapiens) + Estrogen receptor beta (Homo sapiens) (P03372 whole entry, looked up, the tested form may be a part): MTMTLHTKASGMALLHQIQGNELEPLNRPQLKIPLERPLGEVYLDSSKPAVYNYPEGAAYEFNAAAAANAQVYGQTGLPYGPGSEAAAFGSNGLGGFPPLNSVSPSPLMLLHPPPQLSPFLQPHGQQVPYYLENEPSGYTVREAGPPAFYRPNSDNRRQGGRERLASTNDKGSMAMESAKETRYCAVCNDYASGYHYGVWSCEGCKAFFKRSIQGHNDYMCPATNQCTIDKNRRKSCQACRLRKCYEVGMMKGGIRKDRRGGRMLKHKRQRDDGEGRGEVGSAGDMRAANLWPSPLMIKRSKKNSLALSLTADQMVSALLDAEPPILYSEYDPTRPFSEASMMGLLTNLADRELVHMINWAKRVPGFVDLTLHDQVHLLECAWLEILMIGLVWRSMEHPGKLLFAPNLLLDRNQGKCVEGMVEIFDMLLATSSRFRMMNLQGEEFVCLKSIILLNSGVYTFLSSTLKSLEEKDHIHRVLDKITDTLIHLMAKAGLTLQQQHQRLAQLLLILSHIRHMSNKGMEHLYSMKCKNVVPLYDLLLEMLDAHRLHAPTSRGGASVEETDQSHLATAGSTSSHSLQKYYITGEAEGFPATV
Sequence of Estrogen receptor (Homo sapiens) + Estrogen receptor beta (Homo sapiens) (Q92731 whole entry, looked up, the tested form may be a part): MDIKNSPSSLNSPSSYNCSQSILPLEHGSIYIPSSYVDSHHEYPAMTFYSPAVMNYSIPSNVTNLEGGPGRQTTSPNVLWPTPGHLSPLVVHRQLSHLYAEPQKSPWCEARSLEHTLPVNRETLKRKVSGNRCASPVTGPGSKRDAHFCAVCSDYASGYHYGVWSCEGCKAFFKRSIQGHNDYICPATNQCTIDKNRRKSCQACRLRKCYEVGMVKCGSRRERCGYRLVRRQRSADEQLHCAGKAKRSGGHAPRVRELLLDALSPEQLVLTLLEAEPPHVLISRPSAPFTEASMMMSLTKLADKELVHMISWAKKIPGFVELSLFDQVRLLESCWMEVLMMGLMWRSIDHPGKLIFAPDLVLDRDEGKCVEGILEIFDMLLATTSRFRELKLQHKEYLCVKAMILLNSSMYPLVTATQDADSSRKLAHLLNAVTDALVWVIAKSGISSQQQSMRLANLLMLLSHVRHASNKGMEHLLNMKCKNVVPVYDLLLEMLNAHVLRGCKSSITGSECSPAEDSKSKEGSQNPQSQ

The target of experiment [5] is human Peripheral-type Benzodiazepine Receptor (PBR), TSPO (gene 706) (UniProt P30536). As to the kind of experiment: NVS_MP_hPBR: NovaScreen (NVS) Membrane Protein Assay for human Peripheral-type Benzodiazepine Receptor (PBR) (AID 2283331).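 Also: hits reduce radioligand binding relative to DMSO baseline.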 The procedure, abridged:
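Using human colon-derived membranes, this one-endpoint binding test reads radioligand loss by scintillation after 1 h. Screening started at 25 uM in duplicate, with positive and negative controls on every plate, and actives moved to dose series.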

The target of experiment [6] is rat Peripheral-type Benzodiazepine Receptor (PBR), Tspo (gene 24230) (UniProt P16257). As to the kind of experiment: NVS_MP_rPBR: NovaScreen (NVS) Membrane Protein Assay for rat Peripheral-type Benzodiazepine Receptor (PBR) (AID 2283335). A digest of the protocol: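 Single-concentration duplicate screening at 25 uM preceded concentration-series retesting of actives. Binding of a specific radioligand to rat kidney membrane PBR was read by filtration radiodetection after 1 h, with plate-wise positive and negative controls.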
Sequence of rat Peripheral-type Benzodiazepine Receptor (PBR), Tspo (gene 24230) (P16257 whole entry, looked up): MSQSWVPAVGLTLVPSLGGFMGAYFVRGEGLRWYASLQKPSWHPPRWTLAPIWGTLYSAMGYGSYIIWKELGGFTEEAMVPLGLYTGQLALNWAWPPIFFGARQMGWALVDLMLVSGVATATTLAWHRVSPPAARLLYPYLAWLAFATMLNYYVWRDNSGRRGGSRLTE

Experiment [7] has as its target bovine Estrogen Receptor (ER), ESR1 (gene 407238) (UniProt P49884). As to the kind of experiment: NVS_NR_bER: NovaScreen (NVS) Nuclear Receptor Binding Assay for bovine Estrogen Receptor (ER) (AID 2283345).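 Also: actives lower the bound radioligand count which means they displace the ER ligand.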 The procedure, abridged:
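Scintillation counting of displaced radioligand gave the readout; bovine uterine membrane extract supplied the receptor. Measured 18 h post-dose, normalized to DMSO baseline. Single 25 uM duplicate screen preceded concentration-response follow-up.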

The target in experiment [8] is Estrogen receptor (Homo sapiens) (UniProt P03372). Kind of experiment: NVS_NR_hER: NovaScreen (NVS) Nuclear Receptor Binding Assay for human Estrogen Receptor (ER) (AID 2283348). A digest of the protocol:
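Radiodetection of ligand displacement in a lysate-based, cell-free format using MCF7 extracts, read at 18 hours. Duplicate 25 uM primary testing, then concentration series for actives.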

Experiment [9] has as its target Androgen Receptor/SRC-1 Co-activator, AR (gene 367) (UniProt P10275). As to the kind of experiment: OT_AR_ARSRC1_0480: Odyssey Thera (OT) 8-hour HEK293T Protein-Complementation Assay for Androgen Receptor/SRC-1 Co-activator (AID 2283354).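 Also: hits raise the complementation signal above DMSO so AC50 marks enhancers.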 The procedure, abridged: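 After 8 h dosing, stably expressing HEK293T cells with split-Venus AR/SRC-1 fusions were imaged (488, 635nm). The 488nm N/C ratio per image gave the endpoint, analysed in the positive direction against DMSO.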

For experiment [10], the target named is rat Opioid Receptor, Non-selective Binding, Oprm1 (gene 25601) (UniProt P33535). Kind of experiment: NVS_GPCR_rOpiate_NonSelective: NovaScreen (NVS) G Protein-Coupled Receptor Assay for rat Opioid Receptor, Non-selective Binding (AID 2283318). The procedure, abridged:
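Filter-based radioligand displacement using rat forebrain membrane preparations, measured 1.5 h post-dosing. Single-concentration duplicate screen at 25 uM, follow-up in concentration series; activity taken as signal loss relative to DMSO.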

Experiment [11] deals with Sodium channel protein type 1 subunit alpha (Rattus norvegicus) (UniProt P04774). As to the kind of experiment: NVS_IC_rNaCh_site2: NovaScreen (NVS) Ion Channel Assay for rat Sodium Channel, Site 2 (NaCh) (AID 2283322).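 Also: hit means loss of radioligand binding signal relative to DMSO so AC50 marks displacement.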 The procedure, abridged:
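Initial duplicate single-point testing at 25 uM, followed by concentration-response runs for actives. Binding of radioligand to rat forebrain membranes quantified after 1 h via filter-based radiodetection.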

Experiment [12] is described as follows: NVS_IC_rCaBTZCHL: NovaScreen (NVS) Ion Channel Assay for Calcium Channel, Type L, Benzothiazepine Site (CaBTZCHL) (AID 2283337). The procedure, abridged: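 Rat cortical membrane preparation, cell-free. Radioligand displaced by test chemical; 1.5 h incubation; filtration, scintillation count. DMSO = negative control/baseline. Primary: duplicate, 25 uM; secondary: concentration series.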

Experiment [13] addresses bovine Gamma-Aminobutyric Acid Type A Receptor Agonist (GABAR Agonist), GABRA1 (gene 780973) (UniProt P08219). Kind of experiment: NVS_LGIC_bGABAR_Agonist: NovaScreen (NVS) Ligand-Gated Ion Channel Assay for bovine Gamma-Aminobutyric Acid Type A Receptor Agonist (GABAR Agonist) (AID 2283338). A digest of the protocol: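 Radioligand binding to bovine cerebellar membranes in agonist format, read by filter-based scintillation counting after 1 h. Primary screen in duplicate at 25 uM, with actives followed in concentration series. Gain of signal versus DMSO.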

Experiment [14] concerns guinea pig Histamine Receptor (H2), gene 100729734. Kind of experiment: NVS_GPCR_gH2: NovaScreen (NVS) G Protein-Coupled Receptor Assay for guinea pig Histamine Receptor (H2) (AID 2283342). A digest of the protocol:
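Guinea pig striatal membrane preparation with specific radioligand; bound counts measured by filtration and scintillation 1 h post-dosing, DMSO as baseline. Chemicals passing a 25 uM duplicate screen were titrated to a 50 uM maximum.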

Experiment [15] deals with chimpanzee Androgen Receptor (AR), AR (gene 747460) (UniProt O97775). As to the kind of experiment: NVS_NR_cAR: NovaScreen (NVS) Nuclear Receptor Binding Assay for chimpanzee Androgen Receptor (AR) (AID 2283346). The procedure, abridged: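 Cell-free radioligand displacement using receptor protein extracted from Sf9/Sf21 cells; bound radioligand measured by scintillation counting 72 hours after chemical dosing. Loss of signal versus DMSO baseline indicates binding; primary screen single-concentration in duplicate at 25 uM, actives followed in concentration series.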
Sequence of chimpanzee Androgen Receptor (AR), AR (gene 747460) (O97775 whole entry, looked up): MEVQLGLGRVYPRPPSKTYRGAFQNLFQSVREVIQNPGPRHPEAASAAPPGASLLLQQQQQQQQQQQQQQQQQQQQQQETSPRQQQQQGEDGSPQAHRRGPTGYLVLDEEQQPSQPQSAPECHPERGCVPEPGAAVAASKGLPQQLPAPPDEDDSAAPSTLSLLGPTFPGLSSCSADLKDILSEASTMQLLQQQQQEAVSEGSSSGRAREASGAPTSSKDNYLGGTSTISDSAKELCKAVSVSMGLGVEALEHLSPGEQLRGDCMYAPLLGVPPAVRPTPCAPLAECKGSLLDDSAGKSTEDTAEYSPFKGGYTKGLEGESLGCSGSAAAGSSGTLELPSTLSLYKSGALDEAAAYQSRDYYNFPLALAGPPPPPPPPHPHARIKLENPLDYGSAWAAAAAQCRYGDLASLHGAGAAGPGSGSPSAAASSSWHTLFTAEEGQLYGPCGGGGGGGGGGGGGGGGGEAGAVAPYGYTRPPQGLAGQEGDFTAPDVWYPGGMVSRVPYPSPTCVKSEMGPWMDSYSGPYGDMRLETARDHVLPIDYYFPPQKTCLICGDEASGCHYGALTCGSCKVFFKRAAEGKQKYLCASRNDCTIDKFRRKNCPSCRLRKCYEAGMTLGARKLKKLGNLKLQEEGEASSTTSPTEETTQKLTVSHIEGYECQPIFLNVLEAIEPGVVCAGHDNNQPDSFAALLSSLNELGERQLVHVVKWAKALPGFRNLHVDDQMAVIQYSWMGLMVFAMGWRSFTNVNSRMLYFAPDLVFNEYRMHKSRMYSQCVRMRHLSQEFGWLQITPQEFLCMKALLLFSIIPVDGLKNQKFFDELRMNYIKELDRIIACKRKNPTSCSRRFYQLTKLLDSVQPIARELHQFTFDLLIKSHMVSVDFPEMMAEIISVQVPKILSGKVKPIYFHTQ

Experiment [16] relates to NCBI gene 100848466. Kind of experiment: NVS_NR_bPR: NovaScreen (NVS) Nuclear Receptor Binding Assay for bovine Progextron Receptor (PR) (AID 2283343).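 Also: actives lower bound radioligand signal below DMSO meaning displacement of the label.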 The procedure, abridged:
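Steps: bovine uterine membranes were dosed with chemical alongside radioligand, incubated 18 hours, then radiodetected by scintillation counting. Initial testing used 25 uM in duplicate; confirmed actives were rerun as concentration series.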

“And” between values parts separate entries of the source, which are not always exact repeats. Equal values may be shown once. Records with an inconclusive call do not appear. The source holds several records for some structures; these can differ, active in one and inactive in another. The source made the active and inactive calls. The calls were made as follows: active = hit-call score of the fitted dose curve at least 0.9, where 1 is the maximum; inconclusive = response in the unintended direction; inactive = score below 0.9.

Sequence of Androgen Receptor/SRC-1 Co-activator, AR (gene 367) (P10275 whole entry, looked up, the tested form may be a part): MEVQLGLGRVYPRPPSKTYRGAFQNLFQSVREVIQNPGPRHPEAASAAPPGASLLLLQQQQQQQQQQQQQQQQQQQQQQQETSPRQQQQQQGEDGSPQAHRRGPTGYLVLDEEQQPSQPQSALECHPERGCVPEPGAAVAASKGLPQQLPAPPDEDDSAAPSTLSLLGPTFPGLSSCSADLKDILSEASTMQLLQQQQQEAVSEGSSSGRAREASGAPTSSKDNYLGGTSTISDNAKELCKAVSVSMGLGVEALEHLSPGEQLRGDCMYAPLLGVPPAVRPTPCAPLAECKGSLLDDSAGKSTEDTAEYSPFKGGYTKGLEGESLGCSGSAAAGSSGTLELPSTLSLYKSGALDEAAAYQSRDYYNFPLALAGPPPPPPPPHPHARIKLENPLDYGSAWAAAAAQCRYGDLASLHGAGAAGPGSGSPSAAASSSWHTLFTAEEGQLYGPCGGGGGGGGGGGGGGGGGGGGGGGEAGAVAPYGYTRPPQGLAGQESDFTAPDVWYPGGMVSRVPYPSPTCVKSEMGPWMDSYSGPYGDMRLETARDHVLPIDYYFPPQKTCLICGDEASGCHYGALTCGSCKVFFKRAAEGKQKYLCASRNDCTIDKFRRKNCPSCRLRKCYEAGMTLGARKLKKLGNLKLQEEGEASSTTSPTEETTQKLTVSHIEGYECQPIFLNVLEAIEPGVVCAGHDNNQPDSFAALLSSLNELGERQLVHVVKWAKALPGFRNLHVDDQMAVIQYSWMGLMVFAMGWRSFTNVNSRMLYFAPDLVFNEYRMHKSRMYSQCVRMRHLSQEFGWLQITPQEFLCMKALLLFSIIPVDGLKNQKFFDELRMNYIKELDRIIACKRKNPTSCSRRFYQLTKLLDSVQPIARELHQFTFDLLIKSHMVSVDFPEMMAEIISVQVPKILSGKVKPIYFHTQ
Sequence of human Peripheral-type Benzodiazepine Receptor (PBR), TSPO (gene 706) (P30536 whole entry, looked up): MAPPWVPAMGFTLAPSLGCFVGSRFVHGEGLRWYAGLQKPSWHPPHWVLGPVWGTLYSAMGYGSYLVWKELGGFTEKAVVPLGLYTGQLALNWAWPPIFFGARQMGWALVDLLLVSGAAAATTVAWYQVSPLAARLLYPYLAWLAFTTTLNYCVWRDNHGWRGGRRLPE
Sequence of Estrogen receptor (Homo sapiens) (P03372 whole entry, looked up, the tested form may be a part): as the sequence (P03372 whole entry, looked up, the tested form may be a part) above
Sequence of rat Opioid Receptor, Non-selective Binding, Oprm1 (gene 25601) (P33535 whole entry, looked up): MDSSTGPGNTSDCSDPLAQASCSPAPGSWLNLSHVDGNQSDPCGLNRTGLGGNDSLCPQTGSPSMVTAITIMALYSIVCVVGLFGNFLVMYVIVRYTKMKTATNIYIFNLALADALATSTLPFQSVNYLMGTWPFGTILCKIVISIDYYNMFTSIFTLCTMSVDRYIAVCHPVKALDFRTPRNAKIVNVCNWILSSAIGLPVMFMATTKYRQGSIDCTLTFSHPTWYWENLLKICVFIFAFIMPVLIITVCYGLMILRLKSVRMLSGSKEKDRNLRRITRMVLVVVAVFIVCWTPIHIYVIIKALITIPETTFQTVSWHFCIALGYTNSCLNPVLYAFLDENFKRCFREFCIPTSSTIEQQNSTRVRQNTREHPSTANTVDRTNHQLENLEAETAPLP

As for `OCC=Cc1ccccc1`, the outcome in experiment [1], in experiment [2], in [3] and in experiment [4] was inactive.
Usually AC50 stands for the midpoint of the concentration-response curve, whichever way the signal moves. Regarding `CCCCCCOc1ccc(O)cc1`, the AC50 is 7.77 µM (active) in experiment [5]; 6.49 µM (active) in experiment [6]; 12 µM (active) in experiment [8]; 13.6 µM (active) in experiment [2]; 18.3 µM (active) in experiment [3]; 12 µM (active) in experiment [4]. Moreover, in experiment [9], the half-maximal activity concentration (AC50) is 78.3 µM (active). Moreover, the compound was called inactive in [7].
Regarding `CC/C(=C(\c1ccccc1)c1ccc(OCCN(C)C)cc1)c1ccccc1`, the outcome in [10], in [13] and in experiment [15] was inactive. Moreover, the half-maximal activity concentration (AC50) is 1.56 µM (active) in experiment [11]; 938 nM (active) and 874 nM (active) in experiment [12]; 4.7 µM (active) and 1.19 µM (active) in [14]; 19.4 µM (active) in [15].
`CCO[Si](CC)(OCC)OCC`: the compound was classed as inactive in [1], in experiment [2], in experiment [3], in [4] and in [9].
For the compound `NC(N)=S`, the call in [1], in experiment [2] and in experiment [3] was inactive.
As to `Nc1ccc(N)c([N+](=O)[O-])c1`, the concentration at half-maximal activity (AC50) is 3.27 µM (active) and 1.74 µM (active) in [5]; 1.02 µM (active) in [6]. In addition, the compound was classed as inactive in [6] and in [12].
Consider `CC(=O)N(C)C`, for which the result in experiment [1], in experiment [2] and in experiment [3] was inactive.
`NC(=O)c1c(Cl)cccc1Cl`: in experiment [5], the AC50 was 3.59 µM (active). For the same compound, the call in [6] was inactive.
For the compound `C#C[C@]1(O)CC[C@H]2[C@@H]3CCc4cc(O)ccc4[C@H]3CC[C@@]21C`, the half-maximal activity concentration (AC50) in experiment [10] is 20.5 µM (active); in experiment [5], 2.52 µM (active) and 13.7 µM (active) and 11.4 µM (active); in [6], 4.59 µM (active); in [16], 0.051 µM (active); in experiment [15], 966 nM (active) and 80.5 nM (active). Besides, the compound was called inactive in experiment [11] and in [6].
Take `C=C1CC/C=C(\C)CC[C@@H]2[C@@H]1CC2(C)C`: the result in experiment [12] was inactive.
For `CC12CCC(C1)C(C)(C)C2O` (stereo not drawn), the compound was classed as inactive in [1], in [8], in experiment [2], in experiment [3] and in experiment [4].
With `CC(C)(C)c1cccc(O)c1`, the outcome in experiment [1], in experiment [15], in [8], in experiment [2] and in experiment [9] was inactive. Besides, the AC50 in experiment [3] was 60.2 µM (active).
For `O=Cc1ccccc1O`, the outcome in experiment [1] and in [3] was inactive. Also, in experiment [2], the AC50 was 92 µM (active).
As to `c1coc(CNc2ncnc3nc[nH]c23)c1`, the call in experiment [1], in [2] and in experiment [3] was inactive.
As for `O=S(=O)(O)c1cc(S(=O)(=O)O)c2c(N=Nc3ccccc3)c(O)ccc2c1`, the compound was classed as inactive in experiment [1], in experiment [2], in experiment [3] and in experiment [4].
Turning to `CCCCCC(=O)O[C@]1(C(C)=O)CC[C@H]2[C@@H]3CCC4=CC(=O)CC[C@]4(C)[C@H]3CC[C@@]21C`, the result in experiment [1], in experiment [7], in experiment [2] and in experiment [4] was inactive. The half-maximal activity concentration (AC50) in [15] was 1.12 µM (active).
With `C1CCCNCC1`, the compound was called inactive in experiment [1], in [2] and in experiment [3].

(Values after PubChem BioAssay (EPA / NIEHS).)
